What all share (assay): DAPPL (digital affinity profiling via proximity ligation, sequencing); 10 mM Tris-HCl pH 7.5, 50 mM NaCl, 1 mM DTT, 4% glycerol, room temperature, 30 min; GST-TFs on glutathione beads, 16-mer random dsDNA library, 0.1% formaldehyde crosslink after washing; high values mean tight binding
Holding throughout (details): protein: recombinant; tags: N-terminal GST; dsDNA, one strand shown

One assay concerns the target SPIB (Homo sapiens, UniProt Q01892 1-262). In outline:
(§1)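 A tag-only sample was pooled with DNA-barcoded human transcription factors that had been expressed in yeast as GST fusions and captured on glutathione beads. The pools were incubated for 30 min at room temperature with 200 nmole of a random double-stranded 16-mer DNA library in Tris/NaCl/DTT/glycerol buffer, then washed, crosslinked with 0.1% formaldehyde, proximity-ligated (BsaI/T4 ligase, 1 h, 37 °C), PCR-amplified and sequenced on an Illumina NextSeq500. Binding signal is each hexamer's read frequency for a factor divided by its frequency for the tag-only sample.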

The next assay addresses T1, ELK3 (Homo sapiens, UniProt P41970 1-407).
T1 sequence: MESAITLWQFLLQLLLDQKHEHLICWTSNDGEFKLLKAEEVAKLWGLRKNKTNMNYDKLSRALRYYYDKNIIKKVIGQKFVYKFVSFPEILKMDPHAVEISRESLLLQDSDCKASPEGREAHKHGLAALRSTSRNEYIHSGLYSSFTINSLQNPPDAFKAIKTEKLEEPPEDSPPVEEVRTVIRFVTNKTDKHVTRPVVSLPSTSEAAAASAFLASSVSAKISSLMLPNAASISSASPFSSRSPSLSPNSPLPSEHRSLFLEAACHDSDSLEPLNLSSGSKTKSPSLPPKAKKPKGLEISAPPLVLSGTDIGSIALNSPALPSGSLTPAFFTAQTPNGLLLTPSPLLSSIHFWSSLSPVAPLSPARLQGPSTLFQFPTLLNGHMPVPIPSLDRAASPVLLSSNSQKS
The method in brief: as §1

The next assay concerns the target ETV5 (Homo sapiens, UniProt P41161 1-510). In outline: as §1
A further assay has as its target T2, ELK4 (Homo sapiens, UniProt P28324-2 1-405).
T2 sequence: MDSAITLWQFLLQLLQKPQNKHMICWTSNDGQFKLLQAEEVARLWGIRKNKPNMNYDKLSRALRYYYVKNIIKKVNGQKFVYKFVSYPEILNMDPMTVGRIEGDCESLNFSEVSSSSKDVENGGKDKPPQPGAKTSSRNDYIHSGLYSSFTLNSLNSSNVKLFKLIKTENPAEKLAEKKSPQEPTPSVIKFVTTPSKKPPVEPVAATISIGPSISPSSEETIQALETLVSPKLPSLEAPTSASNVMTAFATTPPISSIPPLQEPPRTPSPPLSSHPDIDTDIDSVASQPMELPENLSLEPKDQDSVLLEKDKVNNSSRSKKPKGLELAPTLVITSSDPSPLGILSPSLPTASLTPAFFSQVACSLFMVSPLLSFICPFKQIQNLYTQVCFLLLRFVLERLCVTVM
In outline:
as §1

Another assay has as its target ETV1 (Homo sapiens, UniProt P50549 1-477). In outline: as §1
The next assay has as its target T3, ETS2 (Homo sapiens, UniProt P15036 1-469).
T3 sequence: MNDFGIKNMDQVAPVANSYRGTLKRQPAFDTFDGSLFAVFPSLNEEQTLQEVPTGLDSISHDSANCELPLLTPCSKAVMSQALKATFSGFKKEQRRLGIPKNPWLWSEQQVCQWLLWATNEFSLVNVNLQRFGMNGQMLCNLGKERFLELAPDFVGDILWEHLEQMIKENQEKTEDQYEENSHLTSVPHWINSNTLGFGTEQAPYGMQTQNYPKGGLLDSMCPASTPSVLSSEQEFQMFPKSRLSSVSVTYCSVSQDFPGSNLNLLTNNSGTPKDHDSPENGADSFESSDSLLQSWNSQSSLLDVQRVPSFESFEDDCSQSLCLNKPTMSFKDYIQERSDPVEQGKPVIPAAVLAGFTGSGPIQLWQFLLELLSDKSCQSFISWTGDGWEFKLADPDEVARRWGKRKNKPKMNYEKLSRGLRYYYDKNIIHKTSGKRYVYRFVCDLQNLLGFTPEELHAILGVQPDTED
The method in brief: as §1

For the next assay, the target named is T4, ETV7 (Homo sapiens, UniProt Q9Y603 1-341).
T4 sequence: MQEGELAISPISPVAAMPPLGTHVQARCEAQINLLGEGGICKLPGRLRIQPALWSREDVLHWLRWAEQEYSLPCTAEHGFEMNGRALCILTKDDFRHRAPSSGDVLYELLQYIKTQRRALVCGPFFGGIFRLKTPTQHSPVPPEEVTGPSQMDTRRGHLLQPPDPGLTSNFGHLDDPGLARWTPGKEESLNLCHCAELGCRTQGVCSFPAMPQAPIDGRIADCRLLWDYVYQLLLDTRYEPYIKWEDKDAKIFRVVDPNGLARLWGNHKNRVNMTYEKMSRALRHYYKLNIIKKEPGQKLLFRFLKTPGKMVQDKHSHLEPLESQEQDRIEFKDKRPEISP
In outline: as §1

The target in another assay is T5, ELK1 (Homo sapiens, UniProt P19419 1-428).
T5 sequence: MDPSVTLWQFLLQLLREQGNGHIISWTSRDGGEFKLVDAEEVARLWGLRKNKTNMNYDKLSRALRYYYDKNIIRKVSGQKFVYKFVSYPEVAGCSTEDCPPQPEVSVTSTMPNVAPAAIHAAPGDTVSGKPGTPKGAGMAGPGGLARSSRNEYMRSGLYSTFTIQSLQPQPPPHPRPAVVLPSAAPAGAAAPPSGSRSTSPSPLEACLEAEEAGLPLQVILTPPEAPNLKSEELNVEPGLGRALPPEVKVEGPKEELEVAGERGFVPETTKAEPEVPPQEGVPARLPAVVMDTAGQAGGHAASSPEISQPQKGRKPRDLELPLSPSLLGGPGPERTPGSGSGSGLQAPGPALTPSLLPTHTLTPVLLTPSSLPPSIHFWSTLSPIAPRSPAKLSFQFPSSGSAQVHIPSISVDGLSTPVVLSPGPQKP
The method in brief:
as §1

Another assay concerns the target T6, GABPA (Homo sapiens, UniProt Q06546 1-454).
T6 sequence: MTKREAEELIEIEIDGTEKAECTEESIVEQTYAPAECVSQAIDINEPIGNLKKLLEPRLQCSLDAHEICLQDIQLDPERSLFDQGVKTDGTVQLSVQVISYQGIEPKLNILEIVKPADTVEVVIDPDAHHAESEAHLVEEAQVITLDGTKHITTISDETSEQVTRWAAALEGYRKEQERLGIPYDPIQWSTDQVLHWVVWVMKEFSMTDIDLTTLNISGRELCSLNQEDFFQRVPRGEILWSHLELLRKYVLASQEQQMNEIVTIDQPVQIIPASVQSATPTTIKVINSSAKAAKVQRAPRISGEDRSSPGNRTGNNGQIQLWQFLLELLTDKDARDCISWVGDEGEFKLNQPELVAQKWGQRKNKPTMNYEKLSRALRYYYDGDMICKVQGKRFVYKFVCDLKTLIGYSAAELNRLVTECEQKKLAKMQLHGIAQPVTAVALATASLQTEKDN
In outline:
as §1

A further assay addresses T7, ELF3 (Homo sapiens, UniProt P78545 1-371).
T7 sequence: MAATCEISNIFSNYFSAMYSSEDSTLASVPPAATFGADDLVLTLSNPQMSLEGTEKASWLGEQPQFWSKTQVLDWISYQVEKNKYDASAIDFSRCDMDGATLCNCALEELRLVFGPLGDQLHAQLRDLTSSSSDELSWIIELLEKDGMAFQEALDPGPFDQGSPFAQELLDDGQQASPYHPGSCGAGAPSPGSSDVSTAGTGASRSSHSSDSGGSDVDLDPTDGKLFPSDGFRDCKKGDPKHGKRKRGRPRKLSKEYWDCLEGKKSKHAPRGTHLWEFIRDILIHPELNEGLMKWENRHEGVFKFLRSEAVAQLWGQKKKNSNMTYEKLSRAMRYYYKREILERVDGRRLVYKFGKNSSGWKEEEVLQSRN
In outline: as §1

In another assay the target is T8, ERF (Homo sapiens, UniProt P50548 1-548).
T8 sequence: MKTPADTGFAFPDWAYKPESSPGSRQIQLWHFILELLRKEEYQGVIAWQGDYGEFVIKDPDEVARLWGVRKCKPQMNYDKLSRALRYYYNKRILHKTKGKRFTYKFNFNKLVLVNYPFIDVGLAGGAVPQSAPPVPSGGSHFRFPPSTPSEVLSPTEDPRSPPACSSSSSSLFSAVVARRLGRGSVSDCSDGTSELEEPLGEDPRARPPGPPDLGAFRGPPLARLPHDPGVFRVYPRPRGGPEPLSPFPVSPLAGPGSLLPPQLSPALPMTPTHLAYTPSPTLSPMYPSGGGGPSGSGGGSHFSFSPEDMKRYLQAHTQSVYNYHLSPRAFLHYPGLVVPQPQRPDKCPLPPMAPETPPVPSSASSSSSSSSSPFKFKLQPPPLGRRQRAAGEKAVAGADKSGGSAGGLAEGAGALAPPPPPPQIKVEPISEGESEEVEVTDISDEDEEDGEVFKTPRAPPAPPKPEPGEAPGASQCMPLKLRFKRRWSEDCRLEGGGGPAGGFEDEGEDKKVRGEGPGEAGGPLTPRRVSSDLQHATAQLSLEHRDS
The method in brief:
as §1

The target of the next assay is T9, ERG (Homo sapiens, UniProt P11308 1-479).
T9 sequence: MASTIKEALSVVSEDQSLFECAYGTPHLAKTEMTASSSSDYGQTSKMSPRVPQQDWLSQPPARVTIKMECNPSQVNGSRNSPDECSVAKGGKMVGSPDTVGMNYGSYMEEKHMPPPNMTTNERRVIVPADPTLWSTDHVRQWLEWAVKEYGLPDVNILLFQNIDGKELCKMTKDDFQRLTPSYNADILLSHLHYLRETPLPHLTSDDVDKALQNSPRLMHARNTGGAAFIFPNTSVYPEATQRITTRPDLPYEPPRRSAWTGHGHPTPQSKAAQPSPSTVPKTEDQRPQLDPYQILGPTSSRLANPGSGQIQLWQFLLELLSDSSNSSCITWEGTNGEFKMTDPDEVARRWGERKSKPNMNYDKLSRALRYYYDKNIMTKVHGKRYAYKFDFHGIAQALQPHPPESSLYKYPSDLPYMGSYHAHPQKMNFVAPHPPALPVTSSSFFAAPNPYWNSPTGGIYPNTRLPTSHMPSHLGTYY
In outline:
as §1

In the next assay the target is T10, SPDEF (Homo sapiens, UniProt O95238 1-335).
T10 sequence: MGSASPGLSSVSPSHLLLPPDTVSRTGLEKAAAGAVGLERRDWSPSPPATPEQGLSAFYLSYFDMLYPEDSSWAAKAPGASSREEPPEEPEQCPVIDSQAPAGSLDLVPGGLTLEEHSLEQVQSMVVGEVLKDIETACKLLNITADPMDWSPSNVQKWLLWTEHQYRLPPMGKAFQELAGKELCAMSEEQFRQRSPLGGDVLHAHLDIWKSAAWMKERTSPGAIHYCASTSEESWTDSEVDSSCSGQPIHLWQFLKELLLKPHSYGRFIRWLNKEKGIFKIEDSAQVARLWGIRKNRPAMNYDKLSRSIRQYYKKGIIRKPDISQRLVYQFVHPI
In outline: as §1

In the next assay the target is T11, ETV3 (Homo sapiens, UniProt P41162-2 1-143).
T11 sequence: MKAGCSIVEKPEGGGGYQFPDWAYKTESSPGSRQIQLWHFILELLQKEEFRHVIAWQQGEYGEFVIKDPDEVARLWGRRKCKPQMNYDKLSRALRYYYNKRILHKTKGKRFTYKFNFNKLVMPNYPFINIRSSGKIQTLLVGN
In outline: as §1

Data on 3 sequences can be found in publication PMC7862700, “An all-to-all approach to the identification of sequence-specific readers for epigenetic DNA modifications on cytosine”.

Chain of ETV5 (P41161 whole entry): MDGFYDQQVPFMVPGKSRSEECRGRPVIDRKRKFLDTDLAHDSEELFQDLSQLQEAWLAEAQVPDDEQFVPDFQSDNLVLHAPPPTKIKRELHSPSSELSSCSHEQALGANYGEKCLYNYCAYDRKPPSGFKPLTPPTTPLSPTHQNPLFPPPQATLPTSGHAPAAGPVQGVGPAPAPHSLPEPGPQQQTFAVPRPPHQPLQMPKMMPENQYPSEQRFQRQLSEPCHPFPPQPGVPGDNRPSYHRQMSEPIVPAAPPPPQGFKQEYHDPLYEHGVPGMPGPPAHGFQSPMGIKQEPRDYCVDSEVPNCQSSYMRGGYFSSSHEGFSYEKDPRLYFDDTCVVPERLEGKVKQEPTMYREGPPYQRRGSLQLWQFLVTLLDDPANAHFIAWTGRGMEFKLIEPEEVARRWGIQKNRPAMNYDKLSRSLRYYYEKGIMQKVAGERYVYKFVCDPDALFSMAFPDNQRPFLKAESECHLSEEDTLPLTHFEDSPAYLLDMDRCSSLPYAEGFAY
Chain of ETV1 (P50549 whole entry): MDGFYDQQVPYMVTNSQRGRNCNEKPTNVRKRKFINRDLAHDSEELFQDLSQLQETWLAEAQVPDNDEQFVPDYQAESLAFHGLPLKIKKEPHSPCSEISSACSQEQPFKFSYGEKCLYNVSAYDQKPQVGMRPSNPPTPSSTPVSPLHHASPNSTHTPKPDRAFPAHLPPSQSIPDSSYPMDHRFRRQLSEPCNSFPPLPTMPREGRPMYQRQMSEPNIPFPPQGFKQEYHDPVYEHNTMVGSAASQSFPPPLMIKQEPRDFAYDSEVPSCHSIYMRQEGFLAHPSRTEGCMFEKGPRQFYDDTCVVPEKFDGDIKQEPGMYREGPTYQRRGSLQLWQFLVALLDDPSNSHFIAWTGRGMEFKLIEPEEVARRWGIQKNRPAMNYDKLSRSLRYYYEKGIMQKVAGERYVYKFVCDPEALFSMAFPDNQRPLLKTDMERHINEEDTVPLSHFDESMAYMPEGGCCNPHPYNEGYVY
Chain of SPIB (Q01892 whole entry, the tested form may be a part): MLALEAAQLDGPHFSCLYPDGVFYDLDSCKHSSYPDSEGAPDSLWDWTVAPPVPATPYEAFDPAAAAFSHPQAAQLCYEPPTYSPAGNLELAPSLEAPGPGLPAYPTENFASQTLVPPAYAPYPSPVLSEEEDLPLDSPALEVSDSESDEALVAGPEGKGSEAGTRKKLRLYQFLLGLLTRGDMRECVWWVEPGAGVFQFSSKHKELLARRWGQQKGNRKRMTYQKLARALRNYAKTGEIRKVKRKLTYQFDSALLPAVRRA

As to GGGTAT, the binding signal with SPIB was 1.02 fold enrichment (6-mer frequency, TF over GST control); in the assay with ELK3, 1.04 fold enrichment (6-mer frequency, TF over GST control); with ETV5 it was 1.02 fold enrichment (6-mer frequency, TF over GST control); with ELK4, 1.1 fold enrichment (6-mer frequency, TF over GST control); with ETV1 it was 1.01 fold enrichment (6-mer frequency, TF over GST control); with ETS2, 1.02 fold enrichment (6-mer frequency, TF over GST control). In the assay with ETV7, the binding signal was 1.02 fold enrichment (6-mer frequency, TF over GST control).

Take GGCAAT: the binding signal with ELK1 is 1 fold enrichment (6-mer frequency, TF over GST control); in the assay with GABPA, 1 fold enrichment (6-mer frequency, TF over GST control); in the assay with ETV5 it was 1 fold enrichment (6-mer frequency, TF over GST control); with ELF3, 1.01 fold enrichment (6-mer frequency, TF over GST control); in the assay with ERF, 1.02 fold enrichment (6-mer frequency, TF over GST control).

For GTCCGG, the binding signal in the assay with ERG is 1.03 fold enrichment (6-mer frequency, TF over GST control); in the assay with ETV5, 1.01 fold enrichment (6-mer frequency, TF over GST control); with ETV1 it was 1 fold enrichment (6-mer frequency, TF over GST control); in the assay with SPDEF it was 1.18 fold enrichment (6-mer frequency, TF over GST control); with ETV3, 1.05 fold enrichment (6-mer frequency, TF over GST control).
